In PubChem BioAssay AID1846 (The Scripps Research Institute Molecular Screening Center, 2009):
Out of some 2,300 compounds screened, about 1,500 (65%) were called active. Cut-off read from the data, not from the text of the source: active = inhibition above about 18%; inactive = the rest. The set was probably picked from earlier hits. The list is a sample of the results.

Each compound was assayed against Heat shock protein HSP 90-alpha (Homo sapiens) (UniProt P07900) (assay: HSP90 inhibitors, confirmation, cell lysate, luminescence (AID 1846;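 note: 0% = vehicle wells and 100% = reference inhibitor wells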)). Settings: rabbit reticulocyte lysate, luciferase refolding luminescence, 3 h; at 5.9 µM; stronger effect = higher value.

Q: With `COc1cccc(-c2nc3ccc(N4CCN(C)CC4)cc3[nH]2)c1` as the compound, how does the inhibition read?
A: 69.3% (active)

Q: Which inhibition does the source give for `O=c1c2ccccc2nc(/C=C/c2ccco2)n1-c1ccccc1O` here?
A: 9.67% (inactive)
